# High-throughput results deposited in PubChem by National Center for Advancing Translational Sciences (NCATS).
# HT1080NT lethal: kills 2HG-producing HT-1080-NT fibrosarcoma cells | Potency, µM (series often up to 46.1 µM), for inactives: at the top dose activity, negative = less viability, most hits filed as cytotoxic | HT-1080-NT fibrosarcoma viability, CellTiter-Glo ATP luminescence, 48 h | hit rate 1.6% among 360,000;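 further: NT is the 2HG producing partner of a matched IDH1 knockdown line; potency means the concentration at half of the fitted maximal effect; 0% = DMSO-treated cells and -100% = media-only wells without cells; nearly all actives have a fitted effect of over 55% in size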
#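 Viability by CellTiter-Glo luminescence after 48 h compound exposure at 37C of HT-1080-NT cells (750/well, RPMI, 5% FBS). % activity scaled between DMSO wells and medium-only wells, then curve-fitted and categorized by curve class.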
# DT40 TDP1 CPT: DT40-hTDP1 cell growth loss with CPT; Potency, µM (titrated, usually from 46.2 µM), for the others: top-dose activity change, negative = growth inhibition, usual class: inhibitors; AID 686979; hit rate 12% among 420,000; chicken DT40 Tdp1-/-;hTDP1 cells + 20 nM CPT, ATP luminescence, 48 h; further: potency means the concentration at half of the fitted maximal effect; nearly all actives have a fitted effect of over 55% in size
#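 Chicken DT40 Tdp1-/- cells complemented with human TDP1, 400 cells/well, exposed to compounds plus 20 nM camptothecin for at least 48 h at 37 C; viability read as ATP content by CellTiter-Glo luminescence.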
# uPA surface inh: blocks generation of uPA at the cell surface; AID 540303; hit rate 0.31% among 330,000; Potency, µM (series often up to 38.3 µM), without a hit: at the highest dose activity change, negative = inhibition, hits mostly inhibitors; cell surface uPA generation assay, qHTS; active means well fitted inhibition curve with a large enough effect; inconclusive means small, poorly fitted or top-dose-only effect; inactive means no such curve, though single readings can be large or run the other way; tested in mouse RAW 264.7 cells; further: potency means the concentration at half of the fitted maximal effect; nearly all actives have a fitted effect of over 55% in size
# TDP1 cell noCPT: qHTS for Inhibitors of human tyrosyl-DNA phosphodiesterase 1 (TDP1): qHTS in cells in absence of CPT; hit rate 15% among 420,000; DT40 Tdp1-/- hTDP1 cells, no CPT, ATP luminescence, 48 h; Potency, µM (titrated, usually from 46.2 µM), inactives show at the top dose activity change, negative = growth inhibition, hits mostly inhibitors; further: potency means the concentration at half of the fitted maximal effect; nearly all actives have a fitted effect of over 55% in size
#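 Compound effects on proliferation are scored in DT40 Tdp1-/-;hTDP1 cells in the absence of CPT. ATP levels (CellTiter-Glo luminescence) are recorded after a ≥48 hr, 37 °C incubation.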
# HT1080 IDH1KD tx: kills HT-1080 cells with IDH1 knockdown; AID 686971; HT-1080 IDH1 knockdown viability, ATP luminescence, 48 h; Potency, µM (titrated, usually from 46.1 µM), inactives show at the top dose activity, negative = toxicity, usual class: cytotoxic; hit rate 2% among 360,000;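 further: potency means the concentration at half of the fitted maximal effect; 0% = DMSO wells and -100% = cell-free medium wells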
#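 % activity derives from luminescence (CellTiter-Glo), normalised to DMSO and no-cell wells. HT-1080-IDH1KD cells, 750/well, had 48 h compound exposure at 37 °C.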
# IL1B secr inh: inflammasome signaling inhibition, IL-1 beta readout. THP-1 LPS/ATP IL-1B secretion, AlphaLISA, 16 h; hits give low values. activity change, % at 57.5 µM. hit rate 4.7% among 360,000; in the data active means activity change below about -50%; inconclusive means mostly about -30% to -49%
#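 THP-1 cells pretreated 1 hr with compounds (up to 57.5 uM final), then stimulated with LPS (250 ng/mL final) plus ATP (1.25 mM final); secreted IL-1B measured by AlphaLISA after 16 hr, decreased signal indicating inhibition.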
# Starred values were filed as active, the others as inactive; ? = inconclusive; . = no result shown. Sampled rows, rich in hits. Any-hit rate of the full collection: about 19%. Unless noted, the call rests on the fitted dose curve; in most records, active means well fitted curve in the direction sought with a large enough effect; inconclusive means small, poorly fitted or top-dose-only effect, or another doubt; inactive means no such curve, though single readings can be large; an effect the other way counts as inactive or inconclusive. Unless noted, on the % scale 0 is the no-effect control and ±100 the full control effect.
SMILES,HT1080NT lethal,DT40 TDP1 CPT,uPA surface inh,TDP1 cell noCPT,HT1080 IDH1KD tx,IL1B secr inh
COc1cc2c(cc1OC)C(COc1ccc([N+](=O)[O-])cc1)NCC2 (configuration not stated),-23.3%,-28.6%,-5.6%,-20.2%,-0.2%,0.0
COc1cccc(CNc2nc3cc(-c4ccc(C)cc4)sc3c(=O)n2C)c1OC,-1.4%,16.4µM*,.,18.4µM*,?,84.8
COc1cccc(CNC(=O)CN(C)S(=O)(=O)c2ccc3c(c2)n(C)c(=O)c(=O)n3C)c1,3.0%,6.5%,2.2%,19.1%,11.6%,-3.0
CCOC(=O)C1(C)CCCN(C(=O)c2cc(F)ccc2C)C1 (configuration not stated),25.0%,3.2%,.,-14.1%,6.2%,-16.9
O=C(NCc1ccccc1Cl)C1CCN(S(=O)(=O)c2ccc3c(c2)CCCN3C(=O)C2CCC2)CC1,.,14.6µM*,.,14.6µM*,.,.
N=c1c2c(-c3ccccc3)c(-c3ccccc3)n(Cc3ccco3)c2ncn1CCCO,20.6µM*,13µM*,-2.7%,23.1µM*,8.2µM*,.
Cc1ccc(NC2=C(NC(=O)c3ccccc3)C(=O)c3ccccc3C2=O)cc1Cl,-17.6%,8.2µM*,?,20.6µM*,-16.1%,?
CC(C)CCNC(=O)C(C)N(Cc1ccc(F)cc1)C(=O)c1ccc(CN2CCOCC2)o1 (configuration not stated),9.2%,9.0%,0.5%,0.8%,7.3%,16.4
COc1cccc(/C=C/C(=O)Oc2ccc(C(=O)c3ccc(F)cc3)cc2)c1,5.6%,?,-1.5%,-15.8%,4.4%,8.4
Cc1ccc(S(=O)(=O)Nc2ccc3cn[nH]c3c2)cc1,-5.4%,-2.0%,-9.9%,?,-12.9%,11.0
CCc1nc2ccc(C(=O)N3CCN(C(=O)c4ccco4)CC3)cn2c1N(C)Cc1nccn1C,1.3%,6.5%,.,0.5%,4.5%,0.0
O=C1CCCN1CC(=O)N1CCCC(N2CCN(c3cccc(Cl)c3)CC2)C1 (configuration not stated),-0.7%,-16.7%,-6.0%,-2.6%,-0.1%,0.0
Cc1ccc(CC(=O)Nc2ccccc2N2CCOCC2)cc1C,-9.3%,16.4µM*,2.3%,?,-7.5%,-2.0
COc1ccc(S(=O)(=O)NC(=O)C2(C)CCN2C(=O)C(C)(C)c2ccccc2)cc1 (configuration not stated),1.9%,0.3%,.,-2.8%,0.3%,-6.2
CCN1CCN(CCCNC(=O)c2cc3cc4ccc(OC)cc4nc3o2)CC1,-19.9%,-5.5%,-8.5%,?,-15.0%,-84.9*
CNc1c(NC(=O)c2ccc(OC)c(OC)c2)c(=O)oc2ccccc12,.,4.2%,.,-7.9%,.,.
N/C(=N\C(=S)Nc1ccccc1)c1ccccc1,-10.7%,?,-6.1%,16.4µM*,-2.2%,16.1
COc1ccccc1NC(=O)NCCN1CCNC1=O,15.2%,11.6%,1.3%,-3.3%,12.4%,10.0
CCOC(=O)c1ccc(-c2ccc(/C=C(\C#N)C(=O)Nc3c(C)cccc3Cl)o2)cc1,.,-25.1%,.,-20.6%,.,.
Cc1cccc(CCNC(=O)c2nc(-c3ccc(Cl)cc3)n3c2CCCCC3)c1,.,10.3µM*,.,9.2µM*,.,.
CN(C)S(=O)(=O)c1ccc(Cl)c(NC(=O)COC(=O)/C=C/c2ccc3ccccc3n2)c1,-1.7%,3.5%,11.8%,-0.5%,-0.9%,8.8
CC1CC(N(C(=O)c2ccccc2Cl)c2ccccc2)c2ccccc2N1 (configuration not stated),23.1µM*,7.31µM*,-6.3%,5.8µM*,23.1µM*,22.0
O=C(c1cc(-c2ccncc2)nc2ccccc12)N1CCN(c2ccccn2)CC1,7.94µM*,8.91µM*,.,11.2µM*,5.62µM*,8.1
Cc1onc(-c2c(Cl)cccc2Cl)c1C(=O)N=C(N)N1CC(C)OC(C)C1 (configuration not stated),-1.9%,-0.5%,-9.6%,?,-7.0%,17.6
COCCNC(=O)CSc1nc(-c2ccccc2)c(-c2ccccc2)o1,0.0%,11.6µM*,-4.0%,?,-17.5%,8.2
SMILES,HT1080NT lethal,DT40 TDP1 CPT,uPA surface inh,TDP1 cell noCPT,HT1080 IDH1KD tx,IL1B secr inh
NC(=NC1CCCCC1)NS(=O)(=O)c1ccccc1,19.3%,33.9%,7.0%,-6.0%,16.0%,19.5
CCCN(CCC)CCNC(=O)c1cc(Sc2ccc(Cl)cc2)nc2ccccc12,.,16.4µM*,.,18.4µM*,.,.
COc1ccc(NC(=O)CN2C(=O)C(c3ccc(C(C)(C)C)cc3)=NC2(C)C)cc1Cl,.,-12.0%,.,-21.6%,.,.
O=C(Cn1ncc(Cl)c(Cl)c1=O)N1CCN(S(=O)(=O)c2ccc3ccccc3c2)CC1,2.59µM*,2.91µM*,6.0%,4.61µM*,3.66µM*,-102.7*
O=C(CN1CCN(c2ccccc2F)CC1)c1c[nH]c2ccccc12,-14.9%,?,3.0%,?,-7.5%,12.5
O=C(CCC(=O)N1CCOc2ccc(Cl)cc21)NCCCN1CCC(Cc2ccccc2)CC1,-26.3%,?,?,18.4µM*,-25.0%,-1.5
CC[C@@H]1CC2=C(C(=O)OC(C)(C)O2)[C@@H](c2ccc(Cl)cc2)O1,2.0%,-19.4%,.,-21.5%,-0.4%,9.4
Cc1cc(C)cc(N=c2c([N+](=O)[O-])nn(-c3ccc4c(c3)OCCO4)n2O)c1,-5.6%,2.59µM*,-8.5%,2.91µM*,-27.6%,-18.7
COc1ccc(CCNC(=O)c2ccc(CS(=O)(=O)Cc3ccc(C)cc3)o2)cc1OC,8.8%,?,.,23.1µM*,-3.9%,16.9
C[C@@H]1CN([C@H](C)CO)S(=O)(=O)c2ccc(-c3ccc(C#N)cc3)cc2O[C@H]1CN(C)C(=O)Nc1cc(F)ccc1F,?,6.51µM*,.,2.31µM*,-28.1%,-8.5
CCOc1ccc(-c2nc3c(C#N)c[nH]n3c2NC2CCCCC2)cc1,.,8.2µM*,.,7.31µM*,.,.
Cc1ccc(S(=O)(=O)C(CNC(=O)c2ccccc2F)c2cccs2)cc1 (configuration not stated),.,?,.,14.6µM*,.,.
